Experimental data reported in PubChem BioAssay AID1159580 (chemical genetic matrix, 2015).
The campaign covered roughly 5,500 compounds. About 2,000 (36%) were called active. Not shown: some 18% with an inconclusive outcome. Cut-off read from the data, not from the text of the source: active = normalized growth mostly below about 0.91 (no sharp cut-off); inconclusive = no clear call, values can overlap the other calls; inactive = mostly above about 0.92. The list shows a part of the results.

Experiment: chemical genetic growth profiling, strain panel (AID 1159580);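 note: tested at 20 µM; growth read once vehicle control cultures reached saturation at 30 °C; 1 = growth at the plate median or of vehicle wells; lower values mean less growth of the strain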
Settings: growth OD

Measured: normalized growth

CCCCC(=O)O[C@]1(C(=O)CO)[C@@H](C)CC2C3CCC4=CC(=O)C=C[C@]4(C)[C@@]3(F)C(O)C[C@@]21C (some centres undefined)
inactive: S. cerevisiae deletion strains, locus YKL009W, strain mrt4, active compounds read low 0.969 | S. cerevisiae deletion strains, locus YKL068W, active compounds read low 0.991 | S. cerevisiae deletion strains, locus YKL085W, strain MDH1 (second series), active compounds read low 0.987 | S. cerevisiae deletion strains, locus YKL085W, strain MDH1, active compounds read low 0.987 | S. cerevisiae deletion strains, locus YKL160W, strain elf1, active compounds read low 0.958 | S. cerevisiae deletion strains, locus YKL190W, strain CNB1, active compounds read low 0.999 | S. cerevisiae deletion strains, locus YKR001C, strain vps1, active compounds read low 0.972 | S. cerevisiae deletion strains, locus YKR026C, strain gcn3, active compounds read low 0.97 | S. cerevisiae deletion strains, locus YKR091W, strain srl3, active compounds read low 0.986 | S. cerevisiae deletion strains, locus YLL001W, strain dnm1, active compounds read low 0.919 | S. cerevisiae deletion strains, locus YLL026W, active compounds read low 0.964 | S. cerevisiae deletion strains, locus YLL041C, strain sdh2, active compounds read low 0.991 | S. cerevisiae deletion strains, locus YLR027C, strain aat2, active compounds read low 0.977 | S. cerevisiae deletion strains, locus YLR039C, strain RIC1, active compounds read low 1.07 | S. cerevisiae deletion strains, locus YLR058C, strain SHM2, active compounds read low 0.95 | S. cerevisiae deletion strains, locus YLR102C, strain apc9, active compounds read low 1 | S. cerevisiae deletion strains, locus YLR113W, strain HOG1, active compounds read low 0.956 | S. cerevisiae deletion strains, locus YLR221C, strain rsa3, active compounds read low 0.993 | S. cerevisiae deletion strains, locus YLR258W, strain gsy2, active compounds read low 0.99 | S. cerevisiae deletion strains, locus YLR262C, strain YPT6 (second series), active compounds read low 0.948 | S. cerevisiae deletion strains, locus YLR262C, strain YPT6, active compounds read low 1.01 | S. cerevisiae deletion strains, locus YLR268W, strain sec22, active compounds read low 0.96 | S. cerevisiae deletion strains, locus YLR320W, strain mms22, active compounds read low 0.996 | S. cerevisiae deletion strains, locus YLR330W, strain CHS5, active compounds read low 0.99 | S. cerevisiae deletion strains, locus YLR342W, strain FKS1 (second series), active compounds read low 1 | S. cerevisiae deletion strains, locus YLR342W, strain FKS1, active compounds read low 0.973 | S. cerevisiae deletion strains, locus YLR357W, strain rsc2, active compounds read low 1 | S. cerevisiae deletion strains, locus YLR370C, strain arc18, active compounds read low 0.977 | S. cerevisiae deletion strains, locus YLR371W, strain rom2, active compounds read low 0.984 | S. cerevisiae deletion strains, locus YLR384C, strain iki3, active compounds read low 0.963 | S. cerevisiae deletion strains, locus YLR418C, strain cdc73, active compounds read low 0.973 | S. cerevisiae deletion strains, locus YML016C, strain PPZ1, active compounds read low 0.987 | S. cerevisiae deletion strains, locus YML032C, strain rad52, active compounds read low 1 | S. cerevisiae deletion strains, locus YML120C, strain ndi1, active compounds read low 0.998 | S. cerevisiae deletion strains, locus YML124C, strain tub3, active compounds read low 1.01 | S. cerevisiae deletion strains, locus YMR058W, strain fet3, active compounds read low 0.981 | S. cerevisiae deletion strains, locus YMR078C, strain ctf18, active compounds read low 0.98 | S. cerevisiae deletion strains, locus YMR125W, strain sto1, active compounds read low 0.99 | S. cerevisiae deletion strains, locus YMR129W, active compounds read low 0.988 | S. cerevisiae deletion strains, locus YMR205C, strain PFK2, active compounds read low 0.984 | S. cerevisiae deletion strains, locus YMR223W, strain ubp8, active compounds read low 0.974 | S. cerevisiae deletion strains, locus YMR231W, strain pep5, active compounds read low 0.979 | S. cerevisiae deletion strains, locus YMR307W, strain GAS1, active compounds read low 0.968 | S. cerevisiae deletion strains, locus YNL067W, strain RPL9B, active compounds read low 0.964 | S. cerevisiae deletion strains, locus YNL071W, strain lat1, active compounds read low 0.918 | S. cerevisiae deletion strains, locus YNL128W, strain TEP1, active compounds read low 0.968 | S. cerevisiae deletion strains, locus YNL153C, strain GIM3, active compounds read low 0.923 | S. cerevisiae deletion strains, locus YNL183C, strain NPR1, active compounds read low 0.933 | S. cerevisiae deletion strains, locus YNL209W, strain ssb2, active compounds read low 0.975 | S. cerevisiae deletion strains, locus YNL233W, strain BNI4, active compounds read low 0.963 | S. cerevisiae deletion strains, locus YNL248C, strain rpa49, active compounds read low 0.967 | S. cerevisiae deletion strains, locus YNL250W, strain rad50, active compounds read low 0.978 | S. cerevisiae deletion strains, locus YNL271C, strain bni1, active compounds read low 0.971 | S. cerevisiae deletion strains, locus YNL298W, strain CLA4, active compounds read low 0.977 | S. cerevisiae deletion strains, locus YNL307C, strain MCK1, active compounds read low 0.979 | S. cerevisiae deletion strains, locus YNL322C, strain KRE1 (second series), active compounds read low 0.954 | S. cerevisiae deletion strains, locus YNR049C, strain mso1, active compounds read low 0.983 | S. cerevisiae deletion strains, locus YNR052C, strain pop2, active compounds read low 0.979 | S. cerevisiae deletion strains, locus YOL006C, strain TOP1, active compounds read low 0.98 | S. cerevisiae deletion strains, locus YOL012C, strain htz1 1.06 | S. cerevisiae deletion strains, locus YOL147C, strain pex11, active compounds read low 0.989 | S. cerevisiae deletion strains, locus YOR001W, strain rrp6, active compounds read low 0.938 | S. cerevisiae deletion strains, locus YOR061W, strain CKA2, active compounds read low 0.987 | S. cerevisiae deletion strains, locus YOR069W, strain VPS5, active compounds read low 0.989 | S. cerevisiae deletion strains, locus YOR070C, strain gyp1, active compounds read low 0.986 | S. cerevisiae deletion strains, locus YOR080W, strain dia2, active compounds read low 0.965 | S. cerevisiae deletion strains, locus YOR083W, strain WHI5, active compounds read low 0.956 | S. cerevisiae deletion strains, locus YOR106W, strain vam3, active compounds read low 0.929 | S. cerevisiae deletion strains, locus YOR136W, strain idh2, active compounds read low 0.979 | S. cerevisiae deletion strains, locus YOR144C, strain elg1, active compounds read low 0.994 | S. cerevisiae deletion strains, locus YOR184W, strain ser1, active compounds read low 0.984 | S. cerevisiae deletion strains, locus YOR231W, strain MKK1, active compounds read low 0.976 | S. cerevisiae deletion strains, locus YOR265W, strain rbl2, active compounds read low 0.981 | S. cerevisiae deletion strains, locus YOR270C, strain vph1, active compounds read low 0.88 | S. cerevisiae deletion strains, locus YOR290C, strain snf2, active compounds read low 1.01 | S. cerevisiae deletion strains, locus YOR316C, strain cot1, active compounds read low 0.988 | S. cerevisiae deletion strains, locus YPL051W, strain arl3, active compounds read low 0.993 | S. cerevisiae deletion strains, locus YPL055C, strain LGE1, active compounds read low 0.975 | S. cerevisiae deletion strains, locus YPL078C, strain atp4, active compounds read low 0.927 | S. cerevisiae deletion strains, locus YPL106C, strain sse1, active compounds read low 1.01 | S. cerevisiae deletion strains, locus YPL240C, strain hsp82, active compounds read low 0.967 | S. cerevisiae deletion strains, locus YPL241C, strain CIN2, active compounds read low 1 | S. cerevisiae deletion strains, locus YPL256C, strain CLN2, active compounds read low 0.973 | S. cerevisiae deletion strains, locus YPR119W, strain clb2, active compounds read low 0.993 | S. cerevisiae deletion strains, locus YPR141C, strain kar3, active compounds read low 0.968 | S. cerevisiae deletion strains, locus YPR163C, strain tif3, active compounds read low 0.985 | S. cerevisiae deletion strains, locus YPR167C, strain met16, active compounds read low 0.984 | S. cerevisiae deletion strains, strain wtn01, active compounds read low 0.992 | S. cerevisiae strains, strain wild type, active compounds read low 0.985
